Test [1] can be described thus: AP1 Signaling Pathway (AID 357; active = well fitted curve in either direction with a large enough effect, not every such curve was filed as active; also: % is scaled to controls: 0 for no effect and ±100 for the full control effect). The following applies: ME-180 AP-1-bla reporter, EGF-induced, beta-lactamase ratio, 5 h; at 38 µM (top of the series). An outline of the steps: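 AP-1-bla ME-180 cells with beta-lactamase reporter under AP-1 response element, stimulated with EC50 EGF; compounds titrated, 5 hours at 37 degrees Celsius. CCF4 read at 460/530 nm ratio; positive and negative modulators judged by AC50.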

The target of test [2] is Cytochrome P450 1A2 (Homo sapiens) (UniProt P05177). The experiment in a line: p450-cyp1a2 (AID 410; calls by dose curve; also: potency is read from the fitted curve at half-maximal effect). The following applies: recombinant CYP1A2, luciferin-ME demethylation, luminescence; series mostly up to 57 µM. An outline of the steps: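 Human CYP1A2 (20nM) demethylated Luciferin-ME at its Km (100uM) in 100mM KPO4. After 10 min compound preincubation, NADPH regeneration ran the reaction 60 min at room temperature. Luciferin was read by luminescence, normalized to 57 uM furafylline.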

The nature of test [3]: NFAT Signaling Pathway (AID 444; active = well fitted curve in either direction with a large enough effect, not every such curve was filed as active;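 also: carbachol stimulus at about its EC50 of 1 µM final; % is scaled to controls: 0 for no effect and ±100 for the full control effect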). The following applies: Jurkat NFAT-bla M1, carbachol, beta-lactamase ratio, 5 h; at 38 µM (top of the series). In short, it runs like this:
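Jurkat cells carrying an NFAT-driven β-lactamase reporter and co-transfected muscarinic M1 receptor were treated with compound plus carbachol (1 uM final, an EC50 level) for 5 h at 37 °C. CCF4 loading followed for 1 h at RT; 460/530 nm ratio gave %activity.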

Test [4] deals with Glucocorticoid receptor (Homo sapiens) (UniProt P04150). As to the kind of experiment: GR-GFP Redistribution (AID 450;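 active = compounds whose dose series gives a full or clear partial fitted curve of increased nuclear translocation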; also: potency is read from the fitted curve at half-maximal effect). The following applies: U2OS GR-GFP nuclear translocation, laser cytometry, 2 h.
The target is the same in test [5]. As to the kind of experiment: GR-EFC Redistribution (AID 451; calls by dose curve; also: potency is read from the fitted curve at half-maximal effect). The following applies: CHO-K1 GR-EFC translocation, beta-gal luminescence, 2 h. An outline of the steps: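 CHO-K1 cells stably expressing nuclear-localized β-gal enzyme acceptor and GR fused C-terminally to the enzyme donor fragment; ligand-driven nuclear translocation restores β-gal by complementation. Compounds titrated up to 46 uM final, 2 h at 37 °C; luminescence read.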

Test [6] addresses Mitogen-activated protein kinase 10 (Mus musculus) (UniProt Q61831). As to the kind of experiment: JNK3 AlphaScreen Assay (AID 530; active = well fitted curve in either direction with a large enough effect, not every such curve was filed as active;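 also: kinase came from lysate of stimulated human HepG2 cells; % is scaled to controls: 0 for no effect and ±100 for the full control effect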). The following applies: JNK3 lysate, c-Jun phosphorylation; series mostly up to 57.1 µM. An outline of the steps: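 JNK3 came from HepG2 lysates pre-activated with IL-1beta and TNF-alpha and phosphorylated biotinylated GST-cJun (1-79) at 10 uM ATP, pH 7.6, room temperature. Compounds were titrated. AlphaScreen signal used anti-phospho-cJun (Ser73) antibody.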
(In general: Bead proximity is the source of the signal in Alpha formats.)

In test [7] the target is 3',5'-cyclic-AMP phosphodiesterase 4B (Homo sapiens) (UniProt Q07343). As to the kind of experiment: qHTS Assay for Inhibitors of PDE-IV (AID 607; active = well fitted activation curve with a large enough effect in the main read-out, with a control signal flat, not every such curve was filed as active; also: % of control where 0% means no effect). The following applies: HEK293 ACTOne CNG channel cells, membrane potential fluorescence; series mostly up to 22.9 µM. In short, it runs like this: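 Cell-based read-out of cAMP via a modified cyclic nucleotide-gated channel and membrane potential dye (535/590 nm) in HEK293 cells expressing PDE4 endogenously. Compounds tested up to 22.9 uM final; 100 uM RO 20-1724 reference.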
Background: Quantitative high-throughput screening tests each substance at several concentrations.

Test [8] concerns the target Cytochrome P450 2C9 (Homo sapiens) (UniProt P11712). As to the kind of experiment: qHTS Assay for Inhibitors and Substrates of Cytochrome P450 2C9 (AID 883). Also: potency is read from the fitted curve at half-maximal effect; nearly all actives have a fitted effect of over 60% in size. The following applies: recombinant CYP2C9, luciferin-H luminescence, 60 min; series mostly up to 57.1 µM. In short, it runs like this:
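CYP2C9 deoxyluciferin hydroxylation, 37C, 60 min with NADPH regeneration; 10nM enzyme, 100uM Luciferin-H (KM). Glo detection reagent stopped reaction; luminescence normalized to sulphaphenazole (57uM) full inhibition.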

The target in test [9] is Cytochrome P450 3A4 (Homo sapiens) (UniProt P08684). As to the kind of experiment: qHTS Assay for Inhibitors and Substrates of Cytochrome P450 3A4 (AID 884). Also: potency is read from the fitted curve at half-maximal effect; nearly all actives have a fitted effect of over 50% in size. The following applies: recombinant CYP3A4, Luciferin-PPXE luminescence; series mostly up to 57.1 µM. In short, it runs like this:
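20 nM human CYP3A4 with 25 uM Luciferin-PPXE (at KM) in 200 mM KPO4, preincubated 10 min with compound; NADPH regeneration started a 60 min RT reaction. Luciferin detected by luminescence, normalized to 57 uM ketoconazole as full inhibition.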

For test [10] the target is unchanged. The experiment in a line: qHTS Assay for Activators of Cytochrome P450 3A4 (AID 885). Also: nearly all actives have a fitted effect of over 65% in size. The following applies: recombinant CYP3A4, Luciferin-PPXE luminescence, 60 min; series mostly up to 57.1 µM. In short, it runs like this: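 Signal was normalized against complete inhibition by 57 uM ketoconazole. The reaction used 20nM CYP3A4 with 25uM Luciferin-PPXE, 10-min compound preincubation and a 60-min NADPH-supported step at RT.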

Test [11] can be described thus: qHTS Assay for Identification of Small Molecule Antagonists for NFkB Signaling Pathway (AID 895; active = well fitted inhibition curve with a large enough effect in the signal ratio, with a control signal flat, not every such curve was filed as active; the % refers to the signal ratio; also: % is scaled to controls: 0 for no effect and ±100 for the full control effect). The following applies: NFkB beta-lactamase reporter cells, FRET ratio 460/530, stimulated with 10 pM TNF alpha; series mostly up to 38.3 µM. An outline of the steps: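 NFkB-bla ME-180 cervical carcinoma cells with beta-lactamase reporter under NFkB response element; compounds added, then TNF alpha at 10 pM final (EC50), 5 h at 37 C. LiveBLAzer substrate 2 h, room temperature; emission 460/530 nm at 405 nm excitation.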

Test [12] has as its target Cytochrome P450 2C19 (Homo sapiens) (UniProt P33261). The experiment in a line: qHTS Assay for Inhibitors and Substrates of Cytochrome P450 2C19 (AID 899). Also: potency is read from the fitted curve at half-maximal effect; nearly all actives have a fitted effect of over 60% in size. The following applies: recombinant CYP2C19, luciferin-H EGE luminescence; series mostly up to 57.1 µM. In short, it runs like this: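 In 50mM KPO4, the reaction held 5nM enzyme and KM-level (10uM) Luciferin-H EGE; it ran 60 min at 37C after NADPH regeneration and a 10 min compound preincubation. Luminescence values were scaled to 57uM ketoconazole as complete inhibition.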

Test [13] in a line: Confirmation and Secondary Assay for Modulators of Hemoglobin Beta Chain Splicing at IVS2 654 locus (AID 910).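 Also: per-well total GFP intensity by laser scanning cytometry after 2-day treatment; % of control where 0% means no effect.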 The following applies: HeLa EGFP-654 splicing reporter, GFP fluorescence, 48 h; series mostly up to 46.1 µM. In short, it runs like this:
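HeLa cells stably carrying EGFP interrupted by mutant beta-globin IVS2-654 intron (CMV-driven) were treated with compound for 2 days at 37C; corrected splicing was scored as total peak GFP intensity per well (488 nm excitation, 500-520 nm emission).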

The nature of test [14]: qHTS Assay for Identification of Small Molecule Agonists for Hypoxia Response Element Signaling Pathway (AID 914; active = well fitted activation curve with a large enough effect in the signal ratio, with a control signal flat, not every such curve was filed as active; the % refers to the signal ratio; also: % of control where 0% means no effect). The following applies: ME-180 (cervical carcinoma) HRE-bla reporter, beta-lactamase ratio, CoCl2, 17 h; active compounds read high. An outline of the steps:
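qHTS titration; ME-180 HRE-bla cells; EC50 CoCl2 co-treatment, 17 h at 37 degrees Celsius; CCF4 dye, ex 405nm, em 460nm and 530nm; %Activity from ratio; AC50.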

Test [15] is described as follows: Confirmation and Secondary Assay for Modulators of Hemoglobin Beta Chain Splicing at IVS2 705 locus (AID 930).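 Also: GFP fluorescence per well restored by corrected splicing of the IVS2-705 intron in EGFP; % of control where 0% means no effect.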 The following applies: HeLa EGFP-705 splicing reporter, GFP fluorescence, 48 h; series mostly up to 46.1 µM. An outline of the steps: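 Secondary splice-site specificity test uses HeLa expressing CMV-driven EGFP interrupted by IVS2-705; cells were treated 2 days at 37C with 500 nM antisense PNA as positive control.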

Test [16] addresses Pyruvate kinase (Leishmania mexicana) (UniProt Q27686). The experiment in a line: qHTS Validation Assay for Inhibitors of Leishmania Mexicana Pyruvate Kinase (AID 945).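 Also: 0% = DMSO only neutral control wells.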 The following applies: purified L. mexicana pyruvate kinase, enzyme activity, E451W mutant enzyme; series mostly up to 57.5 µM. An outline of the steps: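 Read-out: luminescence from PKLight stop/detection reagent, data normalized to DMSO. Reaction: 0.2 nM E451W LmPYK, 0.5 mM PEP, 0.1 mM ADP, pH 7.2, 1 h room temperature.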

Test [17] addresses Pyruvate kinase PKM (Homo sapiens) (UniProt P14618). As to the kind of experiment: qHTS Assay for Activators of Human Muscle Pyruvate Kinase (AID 954; active = well fitted curve in the direction sought with a large enough effect, not every such curve was filed as active;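 also: 0% = uninhibited enzyme and -100% = no enzyme or full thiadiazolimine inhibition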). The following applies: purified human muscle pyruvate kinase, luciferase-coupled luminescence, 1 h; series mostly up to 57.5 µM. In short, it runs like this:
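Human PKM2 activity is measured as ATP generation, detected by luciferase-coupled luminescence. The enzyme (0.1 nM) acts on 0.5 mM PEP and 0.1 mM ADP for 1 h at ambient temperature; data are normalized to uninhibited and full-inhibition wells.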

Test [18] addresses alpha-glucosidase (Oryza sativa, rice) (UniProt Q653V4). The experiment in a line: Counterscreen for Glucocerebrosidase Inhibitors: qHTS Assay for Rice alpha-Glucosidase at pH 5.0 (AID 997).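 Also: 0% = full activity with enzyme and -100% = basal without enzyme.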 The following applies: rice alpha-glucosidase enzyme activity; series mostly up to 76.9 µM. In short, it runs like this: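 Rice alpha-glucosidase (4 nM final) with 400 uM 4-methylumbelliferyl-alpha-D-glucopyranoside in citrate buffer pH 5.0, 20 min at room temperature, stopped at pH 10; fluorescence 365/440 nm, compounds 0.7 nM–77 uM, AC50 from Hill fits.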
(In general: A counterscreen serves to expose hits that act by an unwanted route or on another target.)

Values joined by “and” are separate entries in the source; they are usually repeats but may differ in a detail not shown here. Equal entries are not always repeated. A number with no mark means an inactive call. Inconclusive results are not listed. Active and inactive are the calls of the source. Unless noted, calls follow the shape of the dose curve; as a rule, active = well fitted curve in the direction sought with a large enough effect; inconclusive = small, poorly fitted or top-dose-only effect, or another doubt; inactive = no such curve, though single readings can be large; an effect the other way counts as inactive or inconclusive. Bounds are passed on as bounds.

Chain of Glucocorticoid receptor (Homo sapiens) (P04150 whole entry, looked up, the tested form may be a part): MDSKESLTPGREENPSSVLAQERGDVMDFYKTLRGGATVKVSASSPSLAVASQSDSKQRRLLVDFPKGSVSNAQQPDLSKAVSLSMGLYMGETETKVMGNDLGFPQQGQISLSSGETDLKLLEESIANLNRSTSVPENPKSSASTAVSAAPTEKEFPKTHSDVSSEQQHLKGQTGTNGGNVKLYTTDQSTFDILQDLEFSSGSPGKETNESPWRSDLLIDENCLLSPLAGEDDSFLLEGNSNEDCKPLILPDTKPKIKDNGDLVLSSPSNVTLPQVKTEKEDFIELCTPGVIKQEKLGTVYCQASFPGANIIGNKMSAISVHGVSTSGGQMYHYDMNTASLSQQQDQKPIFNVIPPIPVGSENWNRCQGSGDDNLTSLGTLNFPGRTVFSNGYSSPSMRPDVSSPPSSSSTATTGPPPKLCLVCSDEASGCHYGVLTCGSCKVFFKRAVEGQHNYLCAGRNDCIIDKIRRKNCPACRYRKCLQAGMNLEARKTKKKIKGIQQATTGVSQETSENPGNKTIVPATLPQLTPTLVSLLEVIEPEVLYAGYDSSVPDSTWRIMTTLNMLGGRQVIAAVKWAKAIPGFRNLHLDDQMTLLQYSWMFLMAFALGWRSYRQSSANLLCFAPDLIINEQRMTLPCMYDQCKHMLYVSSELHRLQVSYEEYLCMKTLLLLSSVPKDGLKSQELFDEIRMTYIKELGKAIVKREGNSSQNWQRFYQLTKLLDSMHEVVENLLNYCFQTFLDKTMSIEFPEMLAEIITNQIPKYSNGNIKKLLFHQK
Chain of Cytochrome P450 3A4 (Homo sapiens) (P08684 whole entry, looked up): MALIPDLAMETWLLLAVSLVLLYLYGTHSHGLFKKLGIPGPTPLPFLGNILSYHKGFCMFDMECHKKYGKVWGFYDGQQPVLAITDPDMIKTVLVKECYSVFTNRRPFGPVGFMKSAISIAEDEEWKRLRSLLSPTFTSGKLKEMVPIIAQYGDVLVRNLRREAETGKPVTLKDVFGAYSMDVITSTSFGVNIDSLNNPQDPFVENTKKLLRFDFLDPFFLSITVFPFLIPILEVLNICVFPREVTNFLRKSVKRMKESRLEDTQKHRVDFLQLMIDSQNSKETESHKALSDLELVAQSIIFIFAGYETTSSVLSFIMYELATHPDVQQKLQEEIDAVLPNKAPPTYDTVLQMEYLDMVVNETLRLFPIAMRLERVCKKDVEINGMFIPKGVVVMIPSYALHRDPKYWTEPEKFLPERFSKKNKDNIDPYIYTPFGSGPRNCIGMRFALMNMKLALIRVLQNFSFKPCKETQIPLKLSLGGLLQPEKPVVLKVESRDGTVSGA
Chain of Cytochrome P450 1A2 (Homo sapiens) (P05177 whole entry, looked up): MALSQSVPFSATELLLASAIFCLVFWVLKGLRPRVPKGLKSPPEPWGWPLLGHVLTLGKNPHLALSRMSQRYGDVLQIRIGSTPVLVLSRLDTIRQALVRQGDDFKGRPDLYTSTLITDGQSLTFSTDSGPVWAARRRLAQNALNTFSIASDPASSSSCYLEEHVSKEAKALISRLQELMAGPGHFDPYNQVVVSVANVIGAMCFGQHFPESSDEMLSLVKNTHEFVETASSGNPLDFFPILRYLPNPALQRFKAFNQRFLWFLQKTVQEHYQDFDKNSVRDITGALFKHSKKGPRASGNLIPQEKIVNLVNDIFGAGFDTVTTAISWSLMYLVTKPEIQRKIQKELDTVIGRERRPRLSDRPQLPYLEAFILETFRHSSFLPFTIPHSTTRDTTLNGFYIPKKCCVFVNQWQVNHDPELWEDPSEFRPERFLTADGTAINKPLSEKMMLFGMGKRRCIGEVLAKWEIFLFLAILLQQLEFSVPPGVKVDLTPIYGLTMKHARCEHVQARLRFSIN
Chain of Cytochrome P450 2C9 (Homo sapiens) (P11712 whole entry, looked up): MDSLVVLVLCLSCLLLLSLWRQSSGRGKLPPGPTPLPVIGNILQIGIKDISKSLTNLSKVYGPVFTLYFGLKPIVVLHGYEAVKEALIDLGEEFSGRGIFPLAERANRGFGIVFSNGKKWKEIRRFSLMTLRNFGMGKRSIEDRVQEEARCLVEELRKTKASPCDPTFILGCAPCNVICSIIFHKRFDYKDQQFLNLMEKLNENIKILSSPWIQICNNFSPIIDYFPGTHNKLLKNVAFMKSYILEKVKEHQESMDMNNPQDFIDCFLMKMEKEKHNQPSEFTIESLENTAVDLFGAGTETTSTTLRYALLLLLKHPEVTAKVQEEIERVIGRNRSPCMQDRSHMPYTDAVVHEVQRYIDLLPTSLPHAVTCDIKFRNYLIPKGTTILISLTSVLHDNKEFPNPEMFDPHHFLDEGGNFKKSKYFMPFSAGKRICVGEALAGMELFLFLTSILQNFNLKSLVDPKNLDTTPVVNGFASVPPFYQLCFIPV
Chain of 3',5'-cyclic-AMP phosphodiesterase 4B (Homo sapiens) (Q07343 whole entry, looked up): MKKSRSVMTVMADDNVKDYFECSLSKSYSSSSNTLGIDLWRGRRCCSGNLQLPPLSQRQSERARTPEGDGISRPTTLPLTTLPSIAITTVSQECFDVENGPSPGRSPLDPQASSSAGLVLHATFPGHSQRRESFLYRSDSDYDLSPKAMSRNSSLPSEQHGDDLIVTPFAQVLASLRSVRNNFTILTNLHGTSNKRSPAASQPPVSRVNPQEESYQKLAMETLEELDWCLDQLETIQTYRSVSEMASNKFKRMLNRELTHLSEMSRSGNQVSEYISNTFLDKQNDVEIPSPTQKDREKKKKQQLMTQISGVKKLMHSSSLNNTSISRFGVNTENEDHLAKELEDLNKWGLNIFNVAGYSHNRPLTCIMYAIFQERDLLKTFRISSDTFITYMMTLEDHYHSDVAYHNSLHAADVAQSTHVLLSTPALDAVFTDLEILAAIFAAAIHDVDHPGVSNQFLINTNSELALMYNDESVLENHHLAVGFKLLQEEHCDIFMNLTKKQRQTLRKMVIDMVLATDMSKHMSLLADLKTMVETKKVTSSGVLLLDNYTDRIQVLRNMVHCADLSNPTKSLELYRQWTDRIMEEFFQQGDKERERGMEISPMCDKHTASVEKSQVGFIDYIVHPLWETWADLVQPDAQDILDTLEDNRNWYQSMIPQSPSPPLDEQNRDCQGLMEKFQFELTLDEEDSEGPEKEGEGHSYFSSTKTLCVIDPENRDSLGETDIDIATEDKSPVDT
Chain of Pyruvate kinase PKM (Homo sapiens) (P14618 whole entry, looked up): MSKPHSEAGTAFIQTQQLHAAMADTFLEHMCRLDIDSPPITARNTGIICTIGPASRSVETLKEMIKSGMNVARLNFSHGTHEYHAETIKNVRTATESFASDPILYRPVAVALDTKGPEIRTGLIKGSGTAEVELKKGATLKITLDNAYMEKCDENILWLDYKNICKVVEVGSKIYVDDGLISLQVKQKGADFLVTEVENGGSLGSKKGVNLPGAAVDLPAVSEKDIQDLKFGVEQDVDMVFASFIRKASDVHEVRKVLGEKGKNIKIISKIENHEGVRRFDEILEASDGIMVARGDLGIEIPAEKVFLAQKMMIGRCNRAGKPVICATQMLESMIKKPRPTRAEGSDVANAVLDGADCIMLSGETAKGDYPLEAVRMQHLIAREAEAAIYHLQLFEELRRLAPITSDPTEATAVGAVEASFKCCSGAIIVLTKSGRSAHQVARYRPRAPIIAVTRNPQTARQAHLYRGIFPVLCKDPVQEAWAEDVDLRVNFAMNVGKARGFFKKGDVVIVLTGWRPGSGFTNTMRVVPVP
Chain of Pyruvate kinase (Leishmania mexicana) (Q27686 2-499 E452W): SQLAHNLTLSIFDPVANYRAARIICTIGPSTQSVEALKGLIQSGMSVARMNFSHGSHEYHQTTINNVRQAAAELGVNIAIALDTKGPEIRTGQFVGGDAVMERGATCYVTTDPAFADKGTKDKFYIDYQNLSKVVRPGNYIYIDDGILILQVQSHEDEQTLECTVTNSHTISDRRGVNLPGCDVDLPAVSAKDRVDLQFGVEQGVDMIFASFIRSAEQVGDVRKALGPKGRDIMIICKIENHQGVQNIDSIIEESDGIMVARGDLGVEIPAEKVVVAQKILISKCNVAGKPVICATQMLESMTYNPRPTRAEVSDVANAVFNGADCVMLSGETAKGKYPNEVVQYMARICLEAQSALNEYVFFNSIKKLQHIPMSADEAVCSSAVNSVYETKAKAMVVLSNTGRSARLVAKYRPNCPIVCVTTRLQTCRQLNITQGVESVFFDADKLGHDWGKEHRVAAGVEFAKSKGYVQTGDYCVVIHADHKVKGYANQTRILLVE
Chain of Cytochrome P450 2C19 (Homo sapiens) (P33261 whole entry, looked up): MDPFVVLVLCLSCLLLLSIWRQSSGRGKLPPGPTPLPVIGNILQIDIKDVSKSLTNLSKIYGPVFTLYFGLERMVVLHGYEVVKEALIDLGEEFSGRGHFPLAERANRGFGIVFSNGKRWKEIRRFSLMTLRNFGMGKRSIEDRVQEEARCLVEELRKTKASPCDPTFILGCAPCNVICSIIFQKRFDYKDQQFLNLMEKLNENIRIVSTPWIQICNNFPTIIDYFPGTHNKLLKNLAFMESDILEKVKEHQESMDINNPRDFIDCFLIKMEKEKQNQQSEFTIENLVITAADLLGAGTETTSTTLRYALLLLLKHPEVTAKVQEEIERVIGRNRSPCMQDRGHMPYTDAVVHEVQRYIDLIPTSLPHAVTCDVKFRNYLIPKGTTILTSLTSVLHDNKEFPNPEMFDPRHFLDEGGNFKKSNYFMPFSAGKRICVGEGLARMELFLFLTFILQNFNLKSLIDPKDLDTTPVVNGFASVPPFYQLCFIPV

For the compound `NCCCCCCNS(=O)(=O)c1cccc2c(Cl)cccc12`, the values for the activity change, negative = inhibition in test [1] and in [3] were 7.92% and -4.09%, respectively. For the same compound, the Potency was 7.94 µM (active) and 1.26 µM (active) in test [2]; above 46 µM in test [4]; above 46 µM in test [5]; 3.16 µM (active) in test [8]; 3.98 µM (active) and 2.51 µM (active) in test [9]; 0.199 µM (active) in test [12]. The Potency result in test [6], in [7], in [10], in test [11] and in test [16] was “inactive” throughout. The compound was classed as inactive in test [13], in test [15], in test [17] and in test [18]. Also, the activation in test [14] was -27.9%.

For the origin of these results see PubChem BioAssay (NCATS).
